Common to all, as to assay: NCI-60 one-dose screen, 48 h (100 = growth as untreated, 0 = no growth, -100 = all killed)
What all share (conditions): 10 µM unless noted

In assay [1] the test system is NCI-H23 lung.
Assay [2] concerns NCI-H226 lung.
Assay [3] concerns NCI-H322M lung.
The test system of assay [4] is HOP-62 NSCLC.
Assay [5] deals with NCI-H460 lung.
For assay [6], the system named is HOP-92 NSCLC.
Assay [7] deals with NCI-H522 lung.
Assay [8] concerns A549/ATCC NSCLC.
In assay [9] the test system is 786-0 renal.
The test system of assay [10] is COLO 205 colon.
The subject of assay [11] is DU-145 prostate.
In assay [12] the test system is K-562 leukemia.
The test system of assay [13] is MALME-3M melanoma.
The test system of assay [14] is MDA-MB-231 breast.
In assay [15] the test system is RXF 393 renal.
The test system of assay [16] is SF-268 CNS.
Assay [17] deals with SF-295 CNS.
Assay [18] relates to SF-539 CNS.
Assay [19] has as its system UACC-257 melanoma.
For assay [20], the system named is M14 melanoma.

Compounds without any hit were thinned out: in the full panel of roughly 83,000, 20% have a hit.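 Results are percent growth after 48 hours of single-concentration exposure. 100 means growth as in untreated cells, lower positive values show inhibition; negative values down to -100 show cell death.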 A number with no mark means an inactive call. Calls of active or inactive are those of the source. Rule for the calls: active = growth percent below 10; inactive = the rest.

The values that follow come from PubChem BioAssay (NCI).

With `C[N+](C)(C/C=C/c1ccccc1)Cc1ccccc1`, the growth is 85.2% in assay [1]; 93.1% in [2]; 89.7% in assay [3]; 96.7% in assay [4]; 102% in assay [5]; 104% in [6]. Further, the growth in assay [7] is 90.7%; in assay [8], 94.4%; in assay [9] it was 99.1%; in [10], 104%; in [11], 102%; in assay [12], 110%. For the same compound, the growth in assay [13] was 86.8%; in [14], 102%; in assay [15], 99.2%; in assay [16], 90.3%; in assay [17], 93.5%; in [18], 93.9%. Moreover, the growth in assay [19] is 97.7%; in assay [20], 85.6%.
For `O=C1OCC2=C1C(c1cccc(F)c1)c1cc3c(cc1N2CCO)OCO3` (stereo not given), the growth in assay [1] was 33.4%; in [2] it was 67.6%; in assay [3] it was 51.2%; in assay [4], 32%; in assay [5], 14.2%; in [6], 34.6%. Further, the growth in assay [7] was 12.5%; in [8], 43%; in assay [9] it was 24.5%; in assay [10], 7.08% (active); in assay [11], 30.5%; in [12], 9.79% (active). Also, the growth was 52.7% in assay [13]; 49.9% in [14]; 32.6% in assay [15]; 38.7% in assay [16]; 1.9% (active) in [17]; 2.82% (active) in assay [18]. For the same compound, the growth in [19] was 75.5%; in assay [20], 12.6%.
On to `CCOC(=O)c1cn2ncnc(Oc3ccc(NC(=O)NC4CC4)c(F)c3)c2c1C`, for which the growth in assay [1] is 90.4%; in assay [2] it was 78.6%; in assay [3] it was 105%; in assay [4] it was 95.2%; in assay [5], 99.1%; in [6], 132%. In addition, the growth in [7] is 90.2%; in assay [8], 102%; in [9], 106%; in [10], 113%; in assay [11], 110%; in [12], 88.6%. The growth in assay [13] was 107%; in assay [14], 99.3%; in assay [15], 97.2%; in assay [16], 95%; in assay [17], 98.5%; in assay [18], 85%. In addition, the growth is 107% in [19] and 109% in assay [20].
With `CCCCCCCCn1ccc2cc(NC(=O)Cn3cc(CN4CCCCCC4)nn3)ccc21`, the growth in assay [1] was 52.3%; in assay [2] it was 38.6%; in [3] it was 26.7%; in assay [4], 55.7%; in [5] it was -58.7% (active); in assay [6], 24%. Also, the growth in [7] was 52.4%; in assay [8], 50.6%; in [9], -71.9% (active); in assay [10], -70.1% (active); in [11], 30.7%; in assay [12] it was -62.2% (active). The growth in assay [13] is -88.6% (active); in assay [14] it was -26% (active); in assay [15], 29.2%; in assay [16], 15.5%; in assay [17], -71.3% (active); in [18], -73.9% (active). The growth is -49.2% (active) in assay [19] and -68.3% (active) in assay [20].
Take `C#CC#CC#CC#CC#CC#CC#CC#CC[C@H]1OC[C@@H](COC(=O)O[C@@H](C(=O)O[C@H]2C[C@@]3(O)[C@@H](OC(=O)c4ccccc4)[C@@H]4[C@]5(OC(C)=O)CO[C@@H]5C[C@H](O)[C@@]4(C)C(=O)[C@H](OC(C)=O)C(=C2C)C3(C)C)[C@@H](NC(=O)c2ccccc2)c2ccccc2)O1`: the growth in assay [1] is 48%; in assay [2] it was 56.2%; in [3] it was 54.6%; in [4], 74.4%; in assay [5], 19.2%; in assay [6], 79.3%. Besides, the growth in assay [7] was 71.4%; in [8], 52.4%; in [9], 83.3%; in assay [10] it was 29.4%; in assay [11] it was 41.1%; in [12] it was 22.7%. The growth in assay [13] was 62.5%; in assay [14] it was 66%; in [15] it was 50.7%; in [16], 65.9%; in assay [17] it was 43.5%; in assay [18], 54.1%. In addition, the growth in assay [19] was 64.6%; in assay [20], 25.3%.
Take `CN1CCN(Cc2ccc(NC(=O)c3cncc(C#Cc4cncc5[nH]ncc45)c3)cc2C(F)(F)F)CC1`: the growth in assay [1] is 7.77% (active); in assay [2] it was -43.3% (active); in assay [3] it was 13.7%; in assay [4], 7.14% (active); in [5] it was 3.22% (active); in [6] it was -22.9% (active). Moreover, the growth was 23.2% in assay [7]; 13.1% in assay [8]; 20.6% in [9]; 1.42% (active) in assay [10]; 20.2% in assay [11]; -5.05% (active) in assay [12]. Moreover, the growth in assay [13] is -65.7% (active); in assay [14] it was -88.2% (active); in assay [15], -4.93% (active); in assay [16], 2.23% (active); in assay [17], 29%; in assay [18], -56.8% (active). The growth in assay [19] is 6.82% (active); in [20], -57.6% (active).
As to `COc1ccc(C2=Nc3c/c(=C\c4c(O)[nH]c5cc(Cl)ccc45)ccc3=N2)cc1`, the growth in assay [1] was 68.1%; in [2] it was 84.1%; in assay [3], 91.2%; in [4], 77.3%; in assay [5], 93.6%; in assay [6], 77.9%. For the same compound, the growth in [7] was 46%; in [8], 74.9%; in [9], 90.8%; in [10], 3.61% (active); in [11], 76.8%; in assay [12] it was 48.8%. Further, the growth is 72.6% in assay [13]; 69.2% in [14]; 38.1% in assay [15]; 89.7% in assay [16]; 57.9% in [17]; 64.8% in assay [18]. Also, the growth in assay [19] is 74.5%; in assay [20] it was 50.5%.
